In PubChem BioAssay AID1159580 (chemical genetic matrix, 2015):
Hit rate of the full screen: of about 5,500 compounds, about 2,000 (36%) were called active. Not shown: some 18% with an inconclusive outcome. No stated cut-off is given here; in the data, active means normalized growth mostly below about 0.91 (no sharp cut-off); inconclusive means no clear call, values can overlap the other calls; inactive means mostly above about 0.92. Some of the results follow.

Experiment: chemical genetic growth profiling, strain panel (AID 1159580);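 further: tested at 20 µM; growth read once vehicle control cultures reached saturation at 30 °C; 1 = growth at the plate median or of vehicle wells; lower values mean less growth of the strain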
Conditions: S. cerevisiae deletion strains, growth OD
[1] = locus YAL040C, strain CLN3, hits give low values
[2] = locus YCL061C, strain MRC1 (second series), hits give low values
[3] = locus YDR150W, strain NUM1, hits give low values
[4] = locus YDR363W, strain ESC2, hits give low values
[5] = locus YER002W, strain NOP16, hits give low values
[6] = locus YJR075W, strain HOC1, hits give low values
[7] = locus YNL197C, strain WHI3, hits give low values
[8] = locus YNL224C, strain SQS1, hits give low values
[9] = locus YOR083W, strain WHI5 (second series), hits give low values
[10] = locus YPL241C, strain CIN2, hits give low values

Measured: normalized growth

COc1cc2c(cc1O)CC[C@@H]1[C@@H]2CC[C@]2(C)[C@@H](O)CC[C@@H]12
inactive: [1] 1.02 | [2] 1 | [3] 0.964 | [4] 1.02 | [5] 0.994 | locus YGR078C, strain PAC10, hits give low values 1 | [6] 1.03 | locus YNL153C, strain GIM3, hits give low values 0.936 | locus YNL175C, strain NOP13, hits give low values 1.01 | [7] 1.03 | [8] 1.03 | [9] 0.982 | [10] 0.996

COc1ccc2c(c1)CCC1C2CC[C@@]2(C)C1CC[C@@H]2NCCCCCCN1C(=O)C=CC1=O (stereo partly specified)
active: [1] 0.444 | [5] 0.843 | [8] 0.256
inactive: locus YAL013W, strain DEP1, hits give low values 0.989 | [2] 0.998 | [3] 0.976 | [4] 0.988 | [6] 0.997 | locus YMR307W, strain GAS1, hits give low values 0.93 | [7] 1.07 | locus YNL322C, strain KRE1, hits give low values 0.984 | [9] 1.02 | [10] 0.993
